CBX7 inh: CBX7 chromodomain binding inhibitors, primary screen, biochemical, AlphaScreen. Chromobox protein homolog 7 (Homo sapiens), O95931. AlphaScreen His6-CBX7 / biotin-H3K27me3 peptide binding; stronger effect = lower value. normalised signal (fraction of DMSO) (concentration not given with the values). 66,000 compounds, 1.1% hits. AID 1224903, 2016; in the data active = normalised signal below about 0.5
Target sequence (O95931 whole entry, looked up): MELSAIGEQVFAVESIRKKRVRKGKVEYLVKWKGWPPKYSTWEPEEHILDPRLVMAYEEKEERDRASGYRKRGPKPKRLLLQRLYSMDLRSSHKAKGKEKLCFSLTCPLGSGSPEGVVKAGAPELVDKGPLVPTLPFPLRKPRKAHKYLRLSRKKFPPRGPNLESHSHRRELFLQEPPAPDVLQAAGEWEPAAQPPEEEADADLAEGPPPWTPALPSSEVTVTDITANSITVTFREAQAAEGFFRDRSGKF
* marks the source's active call; other numbers are inactive results. This is one part of a sample in which hits are shown more often than they occur.

`CCCCNC(=O)CN1C(=O)COc2ccc(C(C)(C)C)cc21` gave CBX7 inh 0.93.
Cc1nc2ccc(S(=O)(=O)NC(CC(C)C)C(=O)N3CCCC(C)C3)cc2s1 (stereo not given) was read as CBX7 inh 0.99.
`CCCNC(=O)Cn1cnc2sc(C(=O)Nc3ccccc3OC)c(C)c2c1=O` gave CBX7 inh 1.
`COc1ccc(Nc2nc(-c3sc(NC(C)=O)nc3C)cs2)cc1` gave CBX7 inh 0.74.
For COc1ccc(OCC(=O)N(Cc2nc(-c3ccccc3)no2)C(C)C)cc1 the results were CBX7 inh 0.94.
Screening O=C(NCCC1=CCCCC1)c1cc(=O)n(Cc2ccc(Cl)cc2)c2ccccc12 returned CBX7 inh 0.92.
`CCOC(CNC(=O)CS(=O)(=O)Cc1nc(-c2ccc(OC)cc2)oc1C)OCC` gave CBX7 inh 1.
Screening Cc1ccn2c(Nc3ccccc3C)c(-c3ccccn3)nc2c1 returned CBX7 inh 0.0084*.
`O=c1[nH]c2ccc(S(=O)(=O)Nc3ccc(F)cc3)cc2[nH]1` gave CBX7 inh 1.
`COc1ccc(-c2nnc(Nc3ccc4c(c3)ncn4-c3ccccc3OC)c3ccccc23)cc1` gave CBX7 inh 0.66.
For CCCCNC(=O)c1ccc2c(c1)N(Cc1cccc(F)c1)C(=O)c1ccccc1S2 the results were CBX7 inh 0.95.
`COc1ccc(-c2nnc(NC(=O)c3ccc(S(=O)(=O)N4CC(C)OC(C)C4)cc3)o2)cc1` (stereo not given) gave CBX7 inh 0.53.
Screening Cc1nnc(NC(=O)c2cccc(S(=O)(=O)N3CCCCCC3)c2)s1 returned CBX7 inh 0.99.
CCOc1ccc2nc(N3CCCC(C(=O)N4CCN(c5ccccc5)CC4)C3)sc2c1 (stereo not given) was read as CBX7 inh 0.76.
For Cc1c(C(=O)NCc2ccccn2)oc2ccc(S(=O)(=O)N3CCC4(CC3)OCCO4)cc12 the results were CBX7 inh 0.43*.
O=C1Nc2cc(C(=O)N3CCOCC3)ccc2SC1N1CCN(c2ccc(Cl)cc2)CC1 (stereo not given) was read as CBX7 inh 1.
`O=C(NC1CC1)c1cc(=O)[nH]c2ccc(S(=O)(=O)N3CCCCCC3)cc12` gave CBX7 inh 0.95.
`c1cnc2c(SCC3CCOCO3)cccc2c1` (stereo not given) gave CBX7 inh 1.1.
For O=c1oc2c(Cl)cc(Cl)cc2cc1-c1csc(Nc2ccccc2F)n1 the results were CBX7 inh 0.93.
CC(=O)Nc1ccccc1-c1nc2ccc(C(=O)N3CCCCCC3)cc2[nH]c1=O was read as CBX7 inh 1.
For CC(=O)NCCNC(=O)CCc1nc2sc3c(c2c(=O)[nH]1)CCCC3 the results were CBX7 inh 1.1.
COc1cccc(-c2nc(-c3ccccc3)c(-c3cc([N+](=O)[O-])ccc3C)[nH]2)c1 was read as CBX7 inh 0.47*.
For CCCn1cnc2cc(NCc3cccc(OC)c3OC)ccc21 the results were CBX7 inh 0.67.
Screening COc1cc(C(=O)N[C@H]2COC(C)(C)O[C@H]2c2ccccc2)nc2ccccc12 returned CBX7 inh 1.1.
Screening Cc1cc(C)c(NC(=O)CSc2nccn2-c2cccc(Cl)c2)c(C)c1 returned CBX7 inh 0.88.
`COc1ccccc1NC(=O)C1CC1(c1cccc(C)c1)c1cccc(C)c1` (stereo not given) gave CBX7 inh 1.1.
For O=c1[nH]cnc2ccc(S(=O)(=O)N3CCOCC3)cc12 the results were CBX7 inh 1.1.
Screening O=C(Nc1ccc(-c2nc3ccccc3o2)cc1)c1ccccc1Cl returned CBX7 inh 0.98.
Screening COc1ccccc1-c1c(C)nn2c(NCc3ccc(C)cc3)cc(C)nc12 returned CBX7 inh 1.
`CCOc1ccc(N(CC)C(=O)Cn2ncc3c2-c2cc(C)ccc2OC3)cc1` gave CBX7 inh 0.97.
Screening O=C1C2=C(Nc3ccccc3SC2c2ccco2)c2ccccc21 (stereo not given) returned CBX7 inh 0.39*.
For CCn1c(=O)cc(OCC(=O)NCc2ccc(OC)cc2)c2ccccc21 the results were CBX7 inh 0.86.
For CCOC(=O)c1cnc2c(OC)cccc2c1N1CCC(C)CC1 the results were CBX7 inh 0.65.
`N#Cc1cnc(Nc2nc3ccccc3s2)nc1-c1ccccc1` gave CBX7 inh 1.1.
`Cc1ccc(-n2c3c(cc(C(=O)Nc4ccc(Cl)cn4)c2=O)C(=O)CC(C)(C)C3)cc1` gave CBX7 inh 1.1.
Cc1nc(C)c(-c2csc(Nc3ccccc3)n2)s1 was read as CBX7 inh 0.48*.
For COc1ccc(-c2nnc(NC(=O)c3ccc(S(=O)(=O)N(C)C)cc3)o2)c(OC)c1 the results were CBX7 inh 0.58.
For N#Cc1nc(COc2ccccc2F)oc1NCCc1ccccc1 the results were CBX7 inh 0.49*.
Screening CCc1ccc(NS(=O)(=O)c2ccc3[nH]cc(C(=O)NCc4ccccn4)c(=O)c3c2)cc1 returned CBX7 inh 1.
`CC(=O)Nc1ccc(-c2nc3cc(C)cc(C)c3o2)cc1` gave CBX7 inh 0.87.
For Cc1ccc2nc(-c3ccccn3)c(Nc3ccc(C(C)C)cc3)n2c1 the results were CBX7 inh 0.62.
For CC(C)c1ccc(Nc2cc(C(=O)NCCN3CCOCC3)c3ccccc3n2)cc1 the results were CBX7 inh 1.1.
Screening CCc1ccc(-c2csc(Nc3cc(OC)c(Cl)cc3OC)n2)cc1 returned CBX7 inh 0.66.
`CCOc1ccc(CN(C)CCc2ccccn2)cc1` gave CBX7 inh 0.47*.
For COc1ccc(C2Sc3ccccc3NC3=C2C(=O)c2ccccc23)cc1OC (stereo not given) the results were CBX7 inh 0.4*.
Screening O=C(NC1CCCCC1)C1c2ccccc2C(=O)N1CCc1ccc(Cl)cc1 (stereo not given) returned CBX7 inh 1.
`N#Cc1nc(COc2ccc(Cl)cc2)oc1N1CCN(Cc2ccccc2)CC1` gave CBX7 inh 0.71.
For O=C1C(=O)N(CCCn2ccnc2)C(c2cccc(F)c2)C1=C(O)c1ccccc1 (stereo not given) the results were CBX7 inh 1.
`OC(CN1CCCCC1)Cn1c2ccccc2c2ccccc21` (stereo not given) gave CBX7 inh 0.86.
Screening O=C(c1ccc2c(c1)N(Cc1ccccc1F)C(=O)c1ccccc1S2=O)N1CCCC1 (stereo not given) returned CBX7 inh 0.95.
For Cc1cc2ncn(CC(O)COCc3ccccc3)c2cc1C (stereo not given) the results were CBX7 inh 0.051*.
O=c1c(-c2cc(Br)ccc2NCc2ccccc2)nc2ccccc2n1Cc1ccccc1 was read as CBX7 inh 0.37*.
Screening CCOc1ccc(-n2ccnc2SCC(=O)Nc2cc(C(F)(F)F)ccc2Cl)cc1 returned CBX7 inh 1.
COc1ccc(-n2ccnc2SCC(=O)Nc2ccccc2OC)cc1 was read as CBX7 inh 0.66.
Screening Cc1ccc2c(c1)N(CCC(=O)NCc1ccccn1)C(=O)CO2 returned CBX7 inh 0.34*.
`O=C(CN1C(=O)COc2ccc(S(=O)(=O)N3CCOCC3)cc21)NCC1CCCO1` (stereo not given) gave CBX7 inh 1.
